{"source": "paper doi:10.1101/2024.03.05.583629", "data": [{"molecular_target": "pT7_6His-AlfaTag-HOXD13 (human, UniProt P35453 263-343)", "sequence (P35453 263-343)": "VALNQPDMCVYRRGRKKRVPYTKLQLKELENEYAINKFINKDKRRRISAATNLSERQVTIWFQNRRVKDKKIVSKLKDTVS", "assay": "PADIT-seq", "conditions": "dsDNA, one strand shown", "units": {"binding signal": "log2FC"}, "values": [{"sequence": "CTCGAGGATATCAAGATCTGGCCTCGGCCCTATAAAAGGAACCTCTAGCTAGCCGACTCACTATAGGGATAATCGCCCTGAGCAAAGACC", "binding signal": "2.89 ± 0.0925"}, {"sequence": "CTCGAGGATATCAAGATCTGGCCTCGGCGTTTTAAGGGGAACCTCTAGCTAGCCGACTCACTATAGGGATAATCGCCCTGAGCAAAGACC", "binding signal": "1.67 ± 0.0925"}, {"sequence": "CTCGAGGATATCAAGATCTGGCCTCGGCGCGTTAGCGGGAACCTCTAGCTAGCCGACTCACTATAGGGATAATCGCCCTGAGCAAAGACC", "binding signal": "-0.986 ± 0.133"}, {"sequence": "CTCGAGGATATCAAGATCTGGCCTCGGCATTTTAACCGGAACCTCTAGCTAGCCGACTCACTATAGGGATAATCGCCCTGAGCAAAGACC", "binding signal": "1.17 ± 0.0785"}, {"sequence": "CTCGAGGATATCAAGATCTGGCCTCGGCCCTCTAAAAGGAACCTCTAGCTAGCCGACTCACTATAGGGATAATCGCCCTGAGCAAAGACC", "binding signal": "0.681 ± 0.104"}, {"sequence": "CTCGAGGATATCAAGATCTGGCCTCGGCGTTTTATCCGGAACCTCTAGCTAGCCGACTCACTATAGGGATAATCGCCCTGAGCAAAGACC", "binding signal": "1 ± 0.0994"}, {"sequence": "CTCGAGGATATCAAGATCTGGCCTCGGCTCTGTAAAAGGAACCTCTAGCTAGCCGACTCACTATAGGGATAATCGCCCTGAGCAAAGACC", "binding signal": "1.83 ± 0.0871"}, {"sequence": "CTCGAGGATATCAAGATCTGGCCTCGGCGTTTTACATGGAACCTCTAGCTAGCCGACTCACTATAGGGATAATCGCCCTGAGCAAAGACC", "binding signal": "2.03 ± 0.0856"}, {"sequence": "CTCGAGGATATCAAGATCTGGCCTCGGCGCGGTAAAAGGAACCTCTAGCTAGCCGACTCACTATAGGGATAATCGCCCTGAGCAAAGACC", "binding signal": "0.513 ± 0.0756"}, {"sequence": "CTCGAGGATATCAAGATCTGGCCTCGGCATTTTACCGGGAACCTCTAGCTAGCCGACTCACTATAGGGATAATCGCCCTGAGCAAAGACC", "binding signal": "1.17 ± 0.0862"}]}]}
